Calls of active or inactive are those of the source. Rule for the calls: active = hit-call score of the fitted dose curve at least 0.9, where 1 is the maximum; inactive = score below 0.9.
Key:
Conditions in all cases: mRNA level, 48 h; actives raise or lower the signal
MYC, MYC (gene 4609) = assay: LTEA_HepaRG_MYC: Life Technologies and Expression Analysis (LTEA) Assay for MYC using HepaRG (AID 2283518)
Procedure, shortened: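 MYC transcript changes, up or down relative to 0.5% DMSO, from TaqMan qRT-PCR normalized to three housekeeping genes. Human HepaRG cultures received chemicals for 48 h at eight half-log concentrations up to 100 uM, in duplicate.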

[1] = read-out: matrix metalloproteinase-3 (MMP3), MMP3 (gene 4314); assay: LTEA_HepaRG_MMP3: Life Technologies and Expression Analysis (LTEA) Assay for matrix metalloproteinase-3 (MMP3) using HepaRG (AID 2283519)
Procedure, shortened: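 qRT-PCR read-out of MMP3 mRNA (normalised to three housekeeping genes) in HepaRG liver cells after 48 h chemical exposure; 8-point half-log series, top 100 uM, 0.5% DMSO vehicle. Bidirectional curve fitting against DMSO baseline.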

[2] = read-out: Paternally Expressed 10 (PEG10), PEG10 (gene 23089); assay: LTEA_HepaRG_PEG10: Life Technologies and Expression Analysis (LTEA) Assay for Paternally Expressed 10 (PEG10) using HepaRG (AID 2283520)
Procedure, shortened: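 After 48 h exposure of differentiated HepaRG cells (0.5% DMSO vehicle, eight concentrations up to 100 uM, duplicates), PEG10 mRNA was measured by TaqMan qRT-PCR. Values were normalised to endogenous control genes and analysed bidirectionally against vehicle.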

[3] = read-out: Nuclear factor NF-kappa-B p105 subunit (Homo sapiens) (UniProt P19838); assay: LTEA_HepaRG_NFKB1: Life Technologies and Expression Analysis (LTEA) Assay for Nuclear Factor Kappa B Subunit 1 (NFKB1) using HepaRG (AID 2283521)
Procedure, shortened: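 Differentiated human HepaRG cells were exposed for 48 h in serum-free induction medium to eight concentrations (top 100 uM, half-log steps, 0.5% DMSO), in duplicate. NFKB1 mRNA was measured by TaqMan qRT-PCR, normalized to ACTB/GAPDH/POLR2A, and fitted bidirectionally against DMSO.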

[4] = read-out: Protein phosphatase 2A (PPP2R4), PTPA (gene 5524); assay: LTEA_HepaRG_PPP2R4: Life Technologies and Expression Analysis (LTEA) Assay for Protein phosphatase 2A (PPP2R4) using HepaRG (AID 2283522)
Procedure, shortened: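 Using HepaRG cultures maintained in 0.5% DMSO, chemicals are tested 48 h at up to 100 uM in duplicate. Induction or suppression of PPP2R4 mRNA, measured by qRT-PCR, is fitted bidirectionally against the vehicle baseline.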

[5] = read-out: Phosphatase and tensin (PTEN), PTEN (gene 5728); assay: LTEA_HepaRG_PTEN: Life Technologies and Expression Analysis (LTEA) Assay for Phosphatase and tensin (PTEN) using HepaRG (AID 2283523)
Procedure, shortened: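 HepaRG, 48 h exposure, 8-pt half-log series from 100 uM top, 0.5% DMSO vehicle, duplicates. Readout: Fluidigm qRT-PCR of PTEN transcript; housekeeping normalization (ACTB, GAPDH, POLR2A). Gain or loss fitted relative to DMSO baseline.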

[6] = read-out: solute carrier (SLC22A1), SLC22A1 (gene 6580); assay: LTEA_HepaRG_SLC22A1: Life Technologies and Expression Analysis (LTEA) Assay for solute carrier (SLC22A1) using HepaRG (AID 2283524)
Procedure, shortened: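 qRT-PCR readout (TaqMan, Fluidigm arrays) of SLC22A1 transcript, normalized to three housekeeping genes; bidirectional curve fit relative to 0.5% DMSO vehicle. Differentiated human HepaRG cells, 48 h chemical exposure, top concentration 100 uM, half-log steps, eight points.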

[7] = read-out: Pyruvate Dehydrogenase Kinase 4 (PDK4), PDK4 (gene 5166); assay: LTEA_HepaRG_PDK4: Life Technologies and Expression Analysis (LTEA) Assay for Pyruvate Dehydrogenase Kinase 4 (PDK4) using HepaRG (AID 2283525)
Procedure, shortened: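 HepaRG (human liver line), 48 h chemical exposure, 8-pt half-log CRC top 100 uM, 0.5% DMSO vehicle, duplicates. Readout: TaqMan qRT-PCR of PDK4 mRNA, housekeeping-normalized; gain/loss fit relative to DMSO baseline.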

[8] = read-out: NAD(P)H dehydrogenase [quinone] 1 (NQO1), NQO1 (gene 1728); assay: LTEA_HepaRG_NQO1: Life Technologies and Expression Analysis (LTEA) Assay for NAD(P)H dehydrogenase [quinone] 1 (NQO1) using HepaRG (AID 2283526)
Procedure, shortened: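 In this assay, gene expression is read by qRT-PCR after 48 h exposure of HepaRG cells to eight concentrations (max 100 uM, half-log) in 0.5% DMSO. Each chemical runs in duplicate, and activity is scored relative to vehicle.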

[9] = read-out: Nuclear factor erythroid 2-related factor 2 (Homo sapiens) (UniProt Q16236); assay: LTEA_HepaRG_NFE2L2: Life Technologies and Expression Analysis (LTEA) Assay for Nuclear factor erythroid 2-related factor 2 (NFE2L2) Transcription Factor using HepaRG (AID 2283527)
Procedure, shortened: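 HepaRG, 48 h dosing, 8-pt half-log series from 100 uM in 0.5% DMSO, duplicates. Read-out: NFE2L2 mRNA by qRT-PCR (ACTB/GAPDH/POLR2A normalization). Bidirectional curve fit vs DMSO baseline.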

[10] = read-out: succinate dehydrogenase complex iron sulfur subunit B (SDHB), SDHB (gene 6390); assay: LTEA_HepaRG_SDHB: Life Technologies and Expression Analysis (LTEA) Assay for succinate dehydrogenase complex iron sulfur subunit B (SDHB) using HepaRG (AID 2283528)
Procedure, shortened: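 HepaRG, 48 h exposure, 8-pt half-log series from 100 uM in 0.5% DMSO, duplicates. Readout: SDHB mRNA by Fluidigm qRT-PCR vs housekeeping genes; bidirectional fit relative to DMSO.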

[11] = read-out: solute carrier (SLCO1B1), SLCO1B1 (gene 10599); assay: LTEA_HepaRG_SLCO1B1: Life Technologies and Expression Analysis (LTEA) Assay for solute carrier (SLCO1B1) using HepaRG (AID 2283530)
Procedure, shortened: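 SLCO1B1 transcript levels were quantified by TaqMan qRT-PCR using three housekeeping genes for normalization. This followed 48 h chemical exposure (100 uM top, half-log, 8 points, 0.5% DMSO) of HepaRG liver cells, with gain or loss fitted relative to DMSO.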

[12] = read-out: sulfotransferase 2A1 (SULT2A1), SULT2A1 (gene 6822); assay: LTEA_HepaRG_SULT2A1: Life Technologies and Expression Analysis (LTEA) Assay for sulfotransferase 2A1 (SULT2A1) using HepaRG (AID 2283531)
Procedure, shortened: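 Expression change of SULT2A1, by qRT-PCR with three housekeeping-gene normalization, was scored bidirectionally versus DMSO. Cells: differentiated HepaRG, dosed in duplicate for 48 h across 8 points, highest 100 µM, half-log dilution, 0.5% DMSO.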

[13] = read-out: Transforming Growth Factor (TGFA), TGFA (gene 7039); assay: LTEA_HepaRG_TGFA: Life Technologies and Expression Analysis (LTEA) Assay for Transforming Growth Factor (TGFA) using HepaRG (AID 2283532)
Procedure, shortened: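 qRT-PCR read-out of TGFA transcript, normalized to three housekeeping genes, fitted bidirectionally against 0.5% DMSO baseline. Human HepaRG cultures received chemicals for 48 h at eight half-log concentrations, top 100 uM.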

[14] = read-out: Tumor necrosis factor receptor 1 (TNFRSF1A), TNFRSF1A (gene 7132); assay: LTEA_HepaRG_TNFRSF1A: Life Technologies and Expression Analysis (LTEA) Assay for Tumor necrosis factor receptor 1 (TNFRSF1A) using HepaRG (AID 2283535)
Procedure, shortened: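 mRNA measured by qRT-PCR (TaqMan, Fluidigm arrays) against ACTB/GAPDH/POLR2A housekeepers after 48 h chemical exposure of HepaRG cells. Top concentration 100 uM, half-log 8-point series, duplicates; vehicle 0.5% DMSO, both fit directions.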

[15] = read-out: Thyroid Hormone Responsive (THRSP), THRSP (gene 7069); assay: LTEA_HepaRG_THRSP: Life Technologies and Expression Analysis (LTEA) Assay for Thyroid Hormone Responsive (THRSP) using HepaRG (AID 2283536)
Procedure, shortened: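 qRT-PCR read-out (Fluidigm TaqMan), housekeeping-normalized (ACTB/GAPDH/POLR2A). HepaRG, 48 h chemical exposure, 8-pt half-log series from 100 uM in 0.5% DMSO, duplicates. Bidirectional curve fit vs 0.5% DMSO baseline.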

[16] = read-out: Cellular tumor antigen p53 (Homo sapiens) (UniProt P04637); assay: LTEA_HepaRG_TP53: Life Technologies and Expression Analysis (LTEA) Assay for Tumor Protein P53 (TP53) using HepaRG (AID 2283537)
Procedure, shortened: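 HepaRG, 48 h exposure, top 100 uM, half-log 8-point, 0.5% DMSO vehicle, duplicates. Read: TP53 mRNA by TaqMan qRT-PCR, normalised to ACTB/GAPDH/POLR2A; bidirectional fit vs DMSO.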

[17] = read-out: Signal transducer and activator of transcription 3 (Homo sapiens) (UniProt P40763); assay: LTEA_HepaRG_STAT3: Life Technologies and Expression Analysis (LTEA) Assay for Signal transducer and activator of transcription (STAT3) using HepaRG (AID 2283529)
Procedure, shortened: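 HepaRG, 48 h exposure, 8-pt half-log series (top 100 uM), 0.5% DMSO vehicle, duplicates. Readout: STAT3 transcript by Fluidigm qRT-PCR, housekeeping-normalized; bidirectional fit vs DMSO baseline.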

[18] = read-out: Transforming Growth Factor (TGFB1), TGFB1 (gene 7040); assay: LTEA_HepaRG_TGFB1: Life Technologies and Expression Analysis (LTEA) Assay for Transforming Growth Factor (TGFB1) Transporter using HepaRG (AID 2283533)
Procedure, shortened: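 TGFB1 transcript measured by qRT-PCR with normalisation to three housekeeping genes (ACTB, GAPDH, POLR2A); human HepaRG line treated in duplicate for 48 hr with an 8-point series topping at 100 uM, 0.5% DMSO vehicle, bidirectionally fitted.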

Measured: AC50

Nuclear factor NF-kappa-B p105 subunit (Homo sapiens), sequence (P19838 whole entry, looked up): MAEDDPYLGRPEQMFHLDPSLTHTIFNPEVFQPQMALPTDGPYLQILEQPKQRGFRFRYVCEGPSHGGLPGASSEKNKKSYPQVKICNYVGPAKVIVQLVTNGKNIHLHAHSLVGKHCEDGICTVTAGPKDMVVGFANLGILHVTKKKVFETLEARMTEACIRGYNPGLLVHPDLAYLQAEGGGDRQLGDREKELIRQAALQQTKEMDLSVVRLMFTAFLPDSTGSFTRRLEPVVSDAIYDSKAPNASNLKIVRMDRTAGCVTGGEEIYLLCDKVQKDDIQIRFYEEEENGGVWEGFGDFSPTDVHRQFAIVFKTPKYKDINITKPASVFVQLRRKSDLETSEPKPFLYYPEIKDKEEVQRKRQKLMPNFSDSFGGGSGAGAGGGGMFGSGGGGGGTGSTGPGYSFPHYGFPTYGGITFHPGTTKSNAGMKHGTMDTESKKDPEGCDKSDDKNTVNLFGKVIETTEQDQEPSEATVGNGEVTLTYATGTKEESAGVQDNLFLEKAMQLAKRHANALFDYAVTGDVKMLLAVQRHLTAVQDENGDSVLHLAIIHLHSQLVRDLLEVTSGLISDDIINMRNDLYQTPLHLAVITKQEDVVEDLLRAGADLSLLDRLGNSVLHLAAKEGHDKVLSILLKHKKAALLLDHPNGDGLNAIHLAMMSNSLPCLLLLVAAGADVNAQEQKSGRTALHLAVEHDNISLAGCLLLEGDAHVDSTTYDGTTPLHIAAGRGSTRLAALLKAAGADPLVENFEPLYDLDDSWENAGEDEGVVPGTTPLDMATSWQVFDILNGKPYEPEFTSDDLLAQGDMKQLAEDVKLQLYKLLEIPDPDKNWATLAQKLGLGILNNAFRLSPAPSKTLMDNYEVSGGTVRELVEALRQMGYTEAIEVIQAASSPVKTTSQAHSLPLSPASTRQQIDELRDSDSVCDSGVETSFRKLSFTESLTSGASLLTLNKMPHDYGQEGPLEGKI
Nuclear factor erythroid 2-related factor 2 (Homo sapiens), sequence (Q16236 whole entry, looked up): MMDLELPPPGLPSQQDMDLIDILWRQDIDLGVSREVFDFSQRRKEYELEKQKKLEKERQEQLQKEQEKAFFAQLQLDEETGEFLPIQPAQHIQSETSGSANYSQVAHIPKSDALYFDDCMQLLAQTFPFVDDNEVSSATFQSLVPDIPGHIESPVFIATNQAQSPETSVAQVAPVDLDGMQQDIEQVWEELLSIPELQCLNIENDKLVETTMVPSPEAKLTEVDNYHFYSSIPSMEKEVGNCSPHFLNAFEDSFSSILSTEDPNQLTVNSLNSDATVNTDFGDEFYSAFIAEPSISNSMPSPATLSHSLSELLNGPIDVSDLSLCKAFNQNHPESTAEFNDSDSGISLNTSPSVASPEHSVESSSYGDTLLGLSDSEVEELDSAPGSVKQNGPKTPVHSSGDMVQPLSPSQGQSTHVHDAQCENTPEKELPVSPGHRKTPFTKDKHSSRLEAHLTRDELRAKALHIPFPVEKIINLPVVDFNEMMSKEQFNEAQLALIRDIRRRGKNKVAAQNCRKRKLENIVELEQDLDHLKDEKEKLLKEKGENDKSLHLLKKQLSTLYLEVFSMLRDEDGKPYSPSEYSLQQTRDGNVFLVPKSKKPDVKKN
Cellular tumor antigen p53 (Homo sapiens), sequence (P04637 whole entry, looked up): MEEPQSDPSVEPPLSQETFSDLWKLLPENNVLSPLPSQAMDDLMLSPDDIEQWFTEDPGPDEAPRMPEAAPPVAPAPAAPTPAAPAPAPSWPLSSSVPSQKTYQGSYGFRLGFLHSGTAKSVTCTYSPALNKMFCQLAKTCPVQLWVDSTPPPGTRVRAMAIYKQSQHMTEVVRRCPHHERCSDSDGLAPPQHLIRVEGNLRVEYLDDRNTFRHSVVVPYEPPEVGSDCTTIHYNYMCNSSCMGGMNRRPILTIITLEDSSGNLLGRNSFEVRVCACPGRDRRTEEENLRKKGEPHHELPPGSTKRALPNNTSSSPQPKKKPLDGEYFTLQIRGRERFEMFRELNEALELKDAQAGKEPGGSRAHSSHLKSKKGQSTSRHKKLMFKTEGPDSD
Signal transducer and activator of transcription 3 (Homo sapiens), sequence (P40763 whole entry, looked up): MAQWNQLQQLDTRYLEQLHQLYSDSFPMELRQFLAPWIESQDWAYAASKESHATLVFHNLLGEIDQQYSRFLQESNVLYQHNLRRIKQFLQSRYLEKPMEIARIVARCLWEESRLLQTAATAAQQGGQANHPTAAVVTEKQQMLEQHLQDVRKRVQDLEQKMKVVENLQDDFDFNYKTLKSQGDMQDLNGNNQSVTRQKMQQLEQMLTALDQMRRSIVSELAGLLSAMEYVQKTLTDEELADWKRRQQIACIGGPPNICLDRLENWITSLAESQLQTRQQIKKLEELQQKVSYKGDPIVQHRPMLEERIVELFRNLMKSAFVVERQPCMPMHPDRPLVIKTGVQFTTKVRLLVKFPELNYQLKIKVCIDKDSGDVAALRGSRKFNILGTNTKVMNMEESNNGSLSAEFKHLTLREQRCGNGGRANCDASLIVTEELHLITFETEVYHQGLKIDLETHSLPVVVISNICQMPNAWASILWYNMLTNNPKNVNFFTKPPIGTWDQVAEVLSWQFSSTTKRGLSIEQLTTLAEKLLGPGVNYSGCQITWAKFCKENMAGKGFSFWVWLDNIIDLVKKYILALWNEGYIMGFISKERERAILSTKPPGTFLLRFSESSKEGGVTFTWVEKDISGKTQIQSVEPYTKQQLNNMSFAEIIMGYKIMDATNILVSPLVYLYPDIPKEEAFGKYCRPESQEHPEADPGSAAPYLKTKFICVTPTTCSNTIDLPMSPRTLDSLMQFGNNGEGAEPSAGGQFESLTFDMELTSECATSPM

CC#C[C@]1(O)CC[C@H]2[C@@H]3CCC4=CC(=O)CCC4=C3[C@@H](c3ccc(N(C)C)cc3)C[C@@]21C
inactive: [1] | [2] | [5] | [8] | [14]
active: MYC, MYC (gene 4609) 50 µM | [3] 50 µM | [4] 13.8 µM | [6] 25.2 µM | [7] 0.504 µM | [9] 50 µM | [10] 26.2 µM | [11] 84.2 µM | [12] 57.4 µM | [13] 44.9 µM | [15] 11.3 µM | [16] 20.4 µM

c1ccc2c(c1)ccc1ccccc12
not listed: [17] | [18]
inactive: all other assays above

CCCCCCCCCCCCc1ccccc1S(=O)(=O)O
inactive: [2] | [3] | [8] | [10] | [14]
active: MYC, MYC (gene 4609) 37.8 µM | [1] 26.9 µM | [4] 21.2 µM | [5] 12 µM | [6] 93.2 µM | [7] 10.8 µM | [9] 19.9 µM | [11] 79.6 µM | [12] 83.4 µM | [13] 32.5 µM | [15] 5.53 µM | [16] 58.1 µM

CCCOC(=O)c1ccc(O)cc1
active: [14] 0.779 µM
not listed: [2] | [3]
inactive: all other assays above
